Some of the results follow. The source made the active and inactive calls.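 Rule for the calls: active = compounds that block the splicing kinase Clk1 enough to give a fitted half-inhibition concentration; inactive = the rest.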
Target: Dual specificity protein kinase CLK1 (Homo sapiens) (UniProt P49759)
Experiment: Kinase Inhibition Study on Inhibitors of CDC-like Kinase 1 (Reaction Biology data)
Conditions: recombinant Clk1 kinase assay, 10 uM ATP
Text: NIH Molecular Libraries Probe Production Centers Network [MLPCN] NIH Chemical Genomics Center [NCGC] MLPCN Grant: 1R03MH084827-01 Assay Submitter (PI): Tom Misteli NCGC Assay Overview: Alternative splicing of pre-mRNAs plays a major role in the regulation of eukaryotic gene expression. Alternative splicing is now thought to be one of the primary reasons for the complexity of higher organisms leading to an average of three protein isoforms per gene. Aberrant splicing can lead to a number of diseases and is known to play a role in rare genetic diseases such as progeria syndrome. Hutchinson-Gilford Progeria Syndrome (HGPS) is a pediatric premature aging disease caused by a spontaneous mutation in the lamin A/C (LMNA) gene due to a single point mutation in the lamin A gene effecting 1 in 4 million people. To identify both specific splicing modulators of the lamin A gene as well as general splicing modulators, a cell-based HTS assay was developed using a minigene reporter system (AIDs, 1459 & 1487). […] This AID summarizes the characterization of lead compounds in Clk1.
All kinase reactions were performed using 10 uM ATP in the assay. 100% activity was taken from kinase reactions with DMSO alone (the vehicle used for compound stock solutions).

Dual specificity protein kinase CLK1 (Homo sapiens), sequence (P49759 whole entry, looked up): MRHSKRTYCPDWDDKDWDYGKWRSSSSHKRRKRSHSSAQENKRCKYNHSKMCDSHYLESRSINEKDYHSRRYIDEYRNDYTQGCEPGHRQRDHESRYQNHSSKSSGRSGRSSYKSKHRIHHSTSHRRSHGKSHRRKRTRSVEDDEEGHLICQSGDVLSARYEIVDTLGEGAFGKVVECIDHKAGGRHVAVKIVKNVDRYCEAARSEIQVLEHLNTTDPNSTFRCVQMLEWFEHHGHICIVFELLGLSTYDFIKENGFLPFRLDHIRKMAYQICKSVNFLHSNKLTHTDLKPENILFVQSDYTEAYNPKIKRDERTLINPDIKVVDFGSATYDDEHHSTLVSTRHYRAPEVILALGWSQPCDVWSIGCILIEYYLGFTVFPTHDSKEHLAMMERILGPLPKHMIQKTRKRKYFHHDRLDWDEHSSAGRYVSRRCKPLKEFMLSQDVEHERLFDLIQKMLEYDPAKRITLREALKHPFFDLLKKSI

Potency, active:
CC(Nc1ncnc2ccc(-c3ccc4c(c3)OCO4)cc12)c1ccco1 (stereo not drawn) 5750 nM
c1nc(N2CCOCC2)c2cc(-c3ccc4c(c3)OCO4)ccc2n1 1110 nM
CN(Cc1cncn1C)c1ncnc2ccc(-c3ccc4c(c3)OCO4)cc12 2800 nM
